Measured values as given in PubChem BioAssay (EPA / NIEHS).
Active and inactive are the calls of the source. Rule for the calls: active = hit-call score of the fitted dose curve at least 0.9, where 1 is the maximum; inactive = score below 0.9.

test: ATG_NRF2_ARE_CIS: Attagene CIS-FACTORIAL HepG2 Assay for human Nuclear Factor Erythroid 2 Related Factor 2 (NFR2) response to Antioxidant Response Elements (ARE) (AID 2282992); details: HepG2 Attagene ARE/NRF2 reporter, transcription factor activity; actives raise or lower the signal
Procedure: ATG_CIS is a cell-based, multiplexed-readout assay that uses HepG2, a human liver cell line, with measurements taken at 24 hours after chemical dosing in a 24-well plate.ATG_NRF2_ARE_CIS is one of 52 assay component(s) measured or calculated from the ATG_CIS assay. It is designed to make measurements of mRNA induction, a form of inducible reporter, as detected with fluorescence intensity signals by Reverse transcription polymerase chain reaction (RT-PCR) and Capillary electrophoresis technology.Data from the assay component ATG_NRF2_ARE_CIS was analyzed into 1 assay endpoint. This assay endpoint, ATG_NRF2_ARE_CIS, was analyzed with bidirectional fitting relative to DMSO as the negative control and baseline of activity. Using a type of inducible reporter, measures of mRNA for gain or loss-of-signal activity can be used to understand the reporter gene at the transcription factor-level as they relate to the gene NFE2L2. Furthermore, this assay endpoint can be referred to as a primary readout, because this assay has produced multiple assay endpoints where this one serves a reporter gene function. To generalize the intended target to other relatable targets, this assay endpoint is annotated to the dna binding intended target family, where the subfamily is basic leucine zipper.
Human liver HepG2 cells are transiently transfected with multiple reporter transcription units (MRTUs) in 6-well plates using FuGene 6 reagent (Roche; 3 ml FuGene/1 mg DNA). The MRTU constructs are regulated by a cis-regulating element (promoter). […] A major difference between the CIS and TRANS system is that in CIS activities of endogenous TFs are measured, whereas the TRANS assay evaluates changes in activities of exogenous, chimeric NR-Gal4 proteins. […] At the end of 24 hour incubation, total RNA was isolated using TriZol reagent (Invitrogen). The isolated RNA is then reverse-transcribed using oligo(dT) primer and Mo-MLV reverse transcriptase (Invitrogen) with DNAse I (Ambion) treatment for 30 min. The one-tenth of the produced cDNA was amplified by PCR using Taq DNA polymerase (Invitrogen) and two reporter sequence-specific primers. The PCR products were fluorescently labeled by primer extension with 6-arboxyfluorescein (6-FAM) 5'-labeled reporter sequence-specific primer (2 min at 95 C, 20 s at 68 C and 10 min at 72 C) and these products were digested with 5U of HpaI (New England Biolabs) for 2h at 37 C. The fragments were purified using Qiaquick PCR columns (Qiagen), analyzed on an ABI 3130xL genetic analyzer (Applied Biosystems) with peak positions identified by using a set of X-rhodamine (ROX)-labeled MapMarker1000 molecular weight standards (BioVentures). The raw capillary electrophoresis data was processed using Attagraph software (Attagene).

| Structure (SMILES) | outcome | AC50 |
| --- | --- | --- |
| COC(=O)c1ccc2cc(C(=O)OC)ccc2c1 | inactive |  |
| O=C1CCCN1CCO | inactive |  |
| NNC(=O)c1cccc(C(=O)NN)c1 | inactive |  |
| CC1=NC(C)OC1C (stereo not given) |  | 42.5 µM (active) |
| NC(=O)OCC(COC(N)=O)c1ccccc1 | inactive |  |
| O=S(=O)(O)c1ccc2cc(O)c(S(=O)(=O)O)cc2c1 |  | 46.6 µM (active) |
| CCCCCC/C=C/C=O |  | 47.7 µM (active) |
| CCCCCCCCC(=O)OCC |  | 47.4 µM (active) |
| O=C1OC(=O)c2cc(Oc3ccc4c(c3)C(=O)OC4=O)ccc21 | inactive |  |
| C=C(C)[C@H]1CC=C(C)CC1 | inactive |  |
| COCCOCCOCCOCCOC | inactive |  |
| CCCCCCCCCCCCCCCCCC#N | inactive |  |
| Oc1ccc(Cl)cc1Cc1cc(Cl)ccc1O |  | 2.75 µM (active) |
| Cc1ccc([N+](=O)[O-])cc1S(=O)(=O)O | inactive |  |
| C=CC(=O)OCCOC1C2CCC1C1CC=CC12 (stereo not given) | inactive |  |
| O=C(/C=C/C=C/c1ccc2c(c1)OCO2)N1CCCCC1 |  | 47.4 µM (active) |
| Nc1ccc(Oc2ccc(N)c(N)c2)cc1 |  | 30.6 µM (active) |
| FC(F)=C(F)OC(F)(F)C(F)(F)C(F)(F)F | inactive |  |
| CCN(CC)c1ccc(C(=O)c2ccccc2C(=O)O)c(O)c1 | inactive |  |
| c1ccc(-c2ccccn2)nc1 | inactive |  |

| Structure (SMILES) | outcome | AC50 |
| --- | --- | --- |
| CCCCC(CC)COC(=O)c1ccccc1O (stereo not given) | inactive |  |
| C=C(C)c1cccc(C(C)(C)N=C=O)c1 | inactive |  |
| CCCCCCCOC(=O)CCC | inactive |  |
| O=C(O)c1cc2ccccc2nc1C(=O)O | inactive |  |
| COc1ccc2nc(N)sc2c1 |  | 13.9 µM (active) |
| CC1(C)S[C@@H]2[C@H](NC(=O)COc3ccccc3)C(=O)N2[C@H]1C(=O)O | inactive |  |
| O=c1cc(-c2ccccc2)oc2ccccc12 |  | 4.03 µM (active) |
| COC(F)(F)C(F)(C(F)(F)F)C(F)(F)F | inactive |  |
| COCC(C)N (stereo not given) | inactive |  |
| C=CC(=O)OCCC(=O)O |  | 43.2 µM (active) |
| CCOC(=O)N1CCC(=C2c3ccc(Cl)cc3CCc3cccnc32)CC1 | inactive |  |
| CC=C1CC2C=CC1C2 (stereo not given) |  | 45.9 µM (active) |
| CC(=O)Oc1ccc(C)cc1 |  | 19.6 µM (active) |
| CCCCCCCCCCCCCCCC[N+](C)(C)CC | inactive |  |
| Cc1cccc(OCCOc2cccc(C)c2)c1 |  | 26.7 µM (active) |
| CC(=O)C=CC1C(C)=CCC(C)C1(C)C (stereo not given) |  | 27.8 µM (active) |
| C1=Cc2ccccc2C1 |  | 19.8 µM (active) |
| COC(=O)c1ccccc1OC | inactive |  |
| CCCCC/C=C\C/C=C\CCCCCCCC(=O)OC |  | 32.5 µM (active) |
| Nc1ccc(Cl)cc1Cl | inactive |  |
